Source: PubChem
SW480 rerep: inducers of DNA re-replication in SW480 colon cancer cells | SW480 DNA re-replication, Hoechst DNA content imaging, 48 h | Potency, µM (highest dose often 46.1 µM), actives largely listed as activators | hit rate 1.8% among 340,000 | AID 624297; also: nearly all actives have a fitted effect of over 55% in size
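Per well, 250 cells were exposed to pinned compound for 48 hr. Nuclear DNA was visualised with Hoechst (40 min, 37 C) and total object intensity recorded by fluorescence scanning.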
KB-3-1 tox: kills parental KB-3-1 adenocarcinoma cells. KB-3-1 viability, CellTiter-Glo ATP luminescence, 72 h. Potency, µM (highest dose often 46.1 µM), usual class: cytotoxic. hit rate 1.4% among 400,000. AID 1347075; also: nearly all actives have a fitted effect of over 60% in size
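Screening of KB-3-1 cells (DMEM, 10% FBS, phenol-red free) ran from lowest to highest compound concentration; after 72 h at 37 °C viability was read luminescently and curves fitted.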
KB-V1 MDR tox: KB-V1 MDR subline cytotoxicity; hit rate 3.4% among 400,000; KB-V1 MDR cells viability, CellTiter-Glo, 72 h; Potency, µM (top dose mostly 46.1 µM), usual class: cytotoxic; also: nearly all actives have a fitted effect of over 60% in size
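Cells of the MDR subline KB-V1 are plated, dosed with compound at multiple concentrations, and incubated 72 h at 37 degrees C; CellTiter-Glo is then added and luminescence read after 10 min.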
MCF10A rerep: inducers of DNA re-replication in MCF 10A breast cells | MCF 10A DNA re-replication, Hoechst nuclear intensity, 48 h | Potency, µM (doses to about 46.1 µM), actives largely listed as activators | hit rate 2.9% among 350,000; also: nearly all actives have a fitted effect of over 50% in size
IL-1B inflam inh: blocks inflammasome-driven IL-1 beta release. hit rate 4.7% among 360,000. activity change, % at 57.5 µM. THP-1 LPS/ATP IL-1B secretion, AlphaLISA, 16 h; stronger effect = lower value; in the data active = activity change below about -50%; inconclusive = mostly about -30% to -49%
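THP-1 cells pretreated 1 hr with compounds (up to 57.5 uM final), then stimulated with LPS (250 ng/mL final) plus ATP (1.25 mM final); secreted IL-1B measured by AlphaLISA after 16 hr, decreased signal indicating inhibition.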
Each line names hits and unclear results; the compound was inactive in the other large screens. The list is not random: actives were taken first. Their share in the collection is about 9.9%. Unless noted, calls follow the shape of the dose curve; as a rule, active = well fitted curve in the direction sought with a large enough effect; inconclusive = small, poorly fitted or top-dose-only effect, or another doubt; inactive = no such curve, though single readings can be large; an effect the other way counts as inactive or inconclusive.

COc1ccc(-c2csc3ncnc(Cl)c23)cc1	SW480 rerep inconclusive
COc1ccc2oc(/C=C/N(C)C)c(C(=O)c3ccc(Cl)cc3)c2c1	MCF10A rerep 6.3µM
CCc1ccc(N2CC(C(=O)Nc3ccc4c(c3)OCCO4)CC2=O)cc1 (stereo unspecified)	none
O=C(CSc1nnc(-c2ccc(Cl)cc2)n1-c1ccccc1)N/N=C/c1ccccc1C(=O)O	SW480 rerep inconclusive
COc1cc(CNc2ncnc3c2ncn3[C@H]2CN(Cc3cccc4ccccc34)C[C@@H](CO)O2)cc(OC)c1OC	KB-3-1 tox inconclusive, KB-V1 MDR tox 20.6µM (no result: SW480 rerep, MCF10A rerep)
COc1cccc(OCC(=O)Nc2ccccc2C(=O)Nc2ccc(C(=O)O)cc2)c1	KB-V1 MDR tox inconclusive
O=C(CN1CCC(n2nnc3cc(C(F)(F)F)ccc32)CC1)Nc1ccc2c(c1)CCC2	IL-1B inflam inh -50
O=C(Cc1ccccc1)N(Cc1cccnc1)c1nc2c(F)cccc2s1	KB-3-1 tox inconclusive (no result: SW480 rerep, MCF10A rerep, IL-1B inflam inh)
Cc1ccc(C(=O)CC(SCC(=O)O)c2ccc([N+](=O)[O-])cc2)cc1 (stereo unspecified)	SW480 rerep inconclusive, MCF10A rerep 18µM, IL-1B inflam inh inconclusive
COc1cc2[nH]c(Cl)c([N+](=O)[O-])c2cc1OC	none
CCOc1ccc(-c2cn[nH]c2N)cc1	SW480 rerep inconclusive, MCF10A rerep 18µM
CCOC(=O)C1(CC2CCCCO2)CCN(S(=O)(=O)c2ccccc2)CC1 (stereo unspecified)	none
O=C(CN1CCc2ccccc2C1)Nc1cc(S(=O)(=O)N2CCOCC2)ccc1N1CCOCC1	KB-V1 MDR tox inconclusive
COc1cccc(C(=O)N2CCN(Cc3cc(Br)ccc3OC)CC2)c1	IL-1B inflam inh -51
CC(NC(=O)CCCc1ccccc1)c1ccncc1 (stereo unspecified)	none
O=C(NCCOc1nc(N2CCCCC2)nc(N2CCOCC2)n1)Nc1ccccc1	IL-1B inflam inh inconclusive
CC1CCCN(Cc2c(O)ccc3c(=O)c(-c4ccccc4Cl)c(C(F)(F)F)oc23)C1 (stereo unspecified)	none (no result: SW480 rerep, MCF10A rerep, IL-1B inflam inh)
O=C(Cn1nc(-c2ccccc2)ccc1=O)Nc1ccc(N2CCN(C(=O)c3cccs3)CC2)cc1	KB-3-1 tox inconclusive, IL-1B inflam inh -57
CN1CCN(c2ccc(Cl)cc2NC(=O)c2ccc(S(=O)(=O)N(C)C)cc2)CC1	SW480 rerep 11µM, IL-1B inflam inh inconclusive
COC(=O)c1c(N)n(-c2ccc(NC(C)=O)cc2)c2nc3ccccc3nc12	IL-1B inflam inh -52
O=C(Nc1cccc(S(=O)(=O)N2CCCCC2)c1)c1ccccn1	KB-V1 MDR tox inconclusive, IL-1B inflam inh -84
O=C(N/N=C/c1sc(N2CCOCC2)nc1-c1ccccc1)c1ccccc1O	SW480 rerep inconclusive, KB-3-1 tox inconclusive, KB-V1 MDR tox inconclusive, MCF10A rerep inconclusive
O=C(NCCC1=CCCCC1)C(=O)NCC(c1ccco1)N1CCN(c2ccccc2F)CC1 (stereo unspecified)	KB-V1 MDR tox 4.1µM
O=C(Nc1ccncc1)c1cccc2ccccc12	SW480 rerep 18µM, KB-V1 MDR tox inconclusive (no result: IL-1B inflam inh)
COC(=O)c1ccc(NC(=S)NN2CCCCC2c2cccnc2)cc1 (stereo unspecified)	none
COc1ccc(/C=N/Nc2nccnc2Cl)c(OC)c1	none
O=C(Nc1nc2ccc(S(=O)(=O)N3CCCC3)cc2s1)c1cccc(F)c1	none (no result: SW480 rerep, MCF10A rerep, IL-1B inflam inh)
COc1cc(/C=C/C2=NNC(=O)CC2)cc(OC)c1OC	KB-3-1 tox 0.52µM, KB-V1 MDR tox inconclusive
COc1ccc(NS(=O)(=O)c2ccc3ccccc3c2)c2ncccc12	SW480 rerep 15µM, KB-3-1 tox inconclusive, MCF10A rerep inconclusive
O=C(NC1CCCC1)c1cc2nc(-c3ccccc3)cc(-c3ccccc3)n2n1	MCF10A rerep inconclusive
COc1cccc(NC(=O)CSc2nn3c(=O)c(C)nnc3s2)c1	KB-3-1 tox inconclusive
Cc1ccc(OCCCCn2ccnc2C)c(C)c1	KB-V1 MDR tox inconclusive, MCF10A rerep 15µM, IL-1B inflam inh -56
